HTR5A inv ag: counter-screen for OPRM1-OPRD1 inverse agonists: human HTR5A inverse agonism | P47898 | HTR5A cell line, luminescence | inhibition, % at 9.3 µM | 0.083% of 340,000 active | AID 504634; in the data active = inhibition mostly above about 23%, no sharp cut-off; inactive = mostly below about 18%
MOR-DOR ag: agonists of human mu-delta opioid receptor heterodimerization; P35372+P41143; cells, OPRM1-OPRD1 heterodimerization, luminescence; activation, % at 9.3 µM; 0.3% of 340,000 active
HTR5A ag: HTR5A agonism, opioid heterodimer counter-screen; 0.61% of 340,000 active; HTR5A agonist assay, luminescence, cell-based; activation, % at 9.3 µM; in the data active = activation mostly above about 9.5%, no sharp cut-off; inactive = mostly below about 7.6%
MOR-DOR inv ag: inverse agonists of human mu-delta opioid receptor heterodimerization; P35372+P41143; cell-based MOR-DOR heterodimer luminescence, inverse agonism; inhibition, % at 9.3 µM; 0.21% of 340,000 active; in the data active = inhibition above about 22%, passing the limit was not always enough
OPRM1-D1 ag cf: OPRM1-OPRD1 heterodimer agonism, confirmation. 45% of 830 active. shares compounds with MOR-DOR ag. cells, MOR-DOR heterodimerization, luminescence complementation. AID 504904. activation, % at 9.3 µM
HTR5A ag ctr2: activates human HTR5A in OPRM1-OPRD1 agonist counter-screen. shares compounds with MOR-DOR ag. HTR5A agonist counterscreen, cell luminescence. activation, % at 9.3 µM. 8% of 830 active. AID 504905; in the data active = activation above about 17%
Large screens that a line does not name were inactive (follow-up assays come after a bar, where shown). Compounds with a hit are over-represented: about 1.1% of the library has one in this group of screens. Cut-off read from the data, not from the text of the source, unless noted: active = activation above about 18%; inactive = the rest.

CCOc1ccc(CN(C(=O)c2oc3cc(C)ccc3c2C)C2CCS(=O)(=O)C2)cc1 (stereo not drawn)	none
CN(C)/C=C/C(=O)c1ccc(OCCN(C)c2ccccn2)cc1	MOR-DOR ag 20.1 | OPRM1-D1 ag cf inactive | HTR5A ag ctr2 inactive
Cc1cc(NC(=O)CSc2nnc(-c3c[nH]c4ccccc34)n2-c2ccc(Cl)cc2)no1	MOR-DOR ag 21, HTR5A ag 13
O=C(Nc1ccc(C(F)(F)F)cc1[N+](=O)[O-])O[C@H]1[C@H](Cc2ccccc2)NS(=O)(=O)[C@H]2C[C@@H]3C=C[C@]12O3	MOR-DOR ag 18.5 | OPRM1-D1 ag cf inactive | HTR5A ag ctr2 inactive
COc1ccc(C2C(C#N)=C(N)N(c3sc4c(c3C#N)CCCC4)C3=C2C(=O)CC(C)(C)C3)cc1OC (stereo not drawn)	MOR-DOR ag 22.9 | OPRM1-D1 ag cf 30.6 | HTR5A ag ctr2 25.2
CCCCS(=O)(=O)/C=C\C=C/S(=O)(=O)CCCC	MOR-DOR inv ag 37
C=CCN=c1sc(C(=O)OC)cc(=O)n1CC=C	none
CC(CCc1ccccc1)NC(=O)c1ccc(NC(=O)c2ccccc2)cc1 (stereo not drawn)	MOR-DOR ag 26 | OPRM1-D1 ag cf inactive | HTR5A ag ctr2 inactive
Cc1ccc2c(C)c(C(=O)N(Cc3ccccc3)C3CCS(=O)(=O)C3)oc2c1 (stereo not drawn)	MOR-DOR ag 35 | OPRM1-D1 ag cf inactive | HTR5A ag ctr2 inactive
COc1ccccc1CCc1nnc(CCC(=O)NC(C)Cc2ccsc2)o1 (stereo not drawn)	HTR5A ag 9.9
CCN(CC)CCN(C(=O)c1ccc2c(c1)OCCO2)c1nc2ccc(C)cc2s1	none
O=C(N/N=C/c1ccc([N+](=O)[O-])cc1)c1cc(-c2ccc3c(c2)OCO3)n[nH]1	HTR5A ag 13
O=C(N/N=C1\CCCc2ccccc21)c1ccccc1Cl	none
CC(C)Oc1ccccc1/C=N/NC(=O)C1CCCC1	none
CCN(CC)S(=O)(=O)c1ccc(OC)c(NS(=O)(=O)c2cccc(C(=O)O)c2)c1	none
Cc1cc(/C=C\c2ccc3cc(N(C)C)ccc3[n+]2C)c(C)n1-c1ccccc1	MOR-DOR ag 47.8 | OPRM1-D1 ag cf inactive | HTR5A ag ctr2 inactive
O=[N+]([O-])c1ccc2[nH]c(O)c(N=NC3CS(=O)(=O)CC3O)c2c1 (stereo not drawn)	none
O=C1Nc2ccccc2C1=Nc1cccc(Cl)c1	MOR-DOR inv ag 53
COc1ccc(CN2CCN(CC(O)Cn3c4ccccc4c4ccccc43)CC2)cc1 (stereo not drawn)	MOR-DOR ag 21 | OPRM1-D1 ag cf 24 | HTR5A ag ctr2 inactive
COCCn1c(=S)[nH]c2cc(C(=O)N3CCN(Cc4ccc5c(c4)OCO5)CC3)ccc2c1=O	none
CCOC(=O)C1=C(C)N(CCCC(=O)O)C(=O)NC1c1ccccc1OS(=O)(=O)c1ccc(C)cc1 (stereo not drawn)	MOR-DOR ag 62 | OPRM1-D1 ag cf 58 | HTR5A ag ctr2 inactive
COc1ccc(NS(=O)(=O)c2cccc(C(=O)OCC(=O)c3c(N)n(C)c(=O)n(C)c3=O)c2)cc1	none
COc1ccc(CCN(C)CCCC(C#N)(c2cc(OC)c(OC)c(OC)c2)C(C)C)cc1OC (stereo not drawn)	none
COc1ccc(CNC(=O)CCc2nnc3ccc(NCCCN4CCCC4=O)nn23)cc1	none
CCOc1ccc(OCC)c(NC(=O)CC2Oc3ccc(C)cc3NC2=O)c1 (stereo not drawn)	none
CCOC(=O)CSc1nnc(Cn2c(=O)sc3ccccc32)n1C	HTR5A ag 11
Cc1nc(=O)c(-c2ccccc2)c(C)n1Cc1ccccc1	none
Cc1cc(C(=O)COC(=O)c2ccc(O)cc2O)c(C)n1-c1ccccc1	none
Cc1ccc(-n2cc(CNC(C)c3cnn(C)c3C)c(-c3ccc(F)cc3)n2)cc1 (stereo not drawn)	MOR-DOR ag 221.9 | OPRM1-D1 ag cf 33.9 | HTR5A ag ctr2 inactive
Cc1cc2oc(C(=O)N(Cc3ccccc3)C3CCS(=O)(=O)C3)c(C)c2cc1C (stereo not drawn)	MOR-DOR ag 40 | OPRM1-D1 ag cf 21 | HTR5A ag ctr2 inactive
CCCCCCCNC(=O)C1(CC2CC(c3ccccc3)=NO2)CCN(C(=O)OC(C)(C)C)CC1 (stereo not drawn)	none
CC(=O)Nc1ccc(NC(=O)Nc2ccc3c(c2)N(C)C(=O)CS3)cc1	MOR-DOR ag 21 | OPRM1-D1 ag cf inactive | HTR5A ag ctr2 inactive

Bioassay records deposited in PubChem by The Scripps Research Institute Molecular Screening Center.
